PubChem BioAssay (Tox21)
Results filed as inconclusive are left out. Active and inactive are the calls of the source. Unless noted, calls come from the whole dose curve; as a rule, active = well fitted curve in the direction sought with a large enough effect in the repeat runs; inconclusive = weak or mixed curves; inactive = no such curve, though single readings can be large; an effect the other way counts as inactive or inconclusive.

Columns and labels:
[1] = qHTS assay to identify small molecule agonists of the vitamin D receptor (VDR) signaling pathway - cell viability counter screen (AID 743224); note: series mostly up to about 63 µM; % is set by controls: 0 for no effect and ±100 for the full control effect; nearly all actives have a fitted effect of over 50% in size
Procedure, shortened: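 VDR-bla cells, 4 h after plating, exposed to compounds for 16 h at 37C; viability then read in the same wells as CellTiter-Glo luminescence after 30 min at room temperature, following the bla FRET read.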

[2] = qHTS assay to identify small molecule antagonists of the vitamin D receptor (VDR) signaling pathway - cell viability counter screen (AID 743225); note: % is set by controls: 0 for no effect and ±100 for the full control effect; nearly all actives have a fitted effect of over 50% in size
Procedure, shortened: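 Same-well multiplex: following 16 h treatment of HEK 293T cells carrying a UAS-driven beta-lactamase reporter with compound and agonist (3 nM final), and a 2 h FRET substrate step, CellTiter-Glo was added and luminescence read after 30 min.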

[3] = qHTS assay to identify small molecule agonists of the NFkB signaling pathway (AID 1159509; active = well fitted curve in the direction sought with a large enough effect in the signal ratio in the repeat runs, not every such curve was filed as active; the % refers to the signal ratio; note: series mostly up to about 61 µM; % is set by controls: 0 for no effect and ±100 for the full control effect)
Procedure, shortened: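 After overnight attachment, reporter cells received test compounds, DMSO or positive controls and were incubated 5 hr at 37 C. FRET substrate was then added for 1.5 hr at room temperature before dual-emission fluorescence reading.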

[4] = qHTS assay to identify small molecule agonists of the NFkB signaling pathway - cell viability counter screen (AID 1159515; calls by dose curve; note: series mostly up to about 61 µM; % is set by controls: 0 for no effect and ±100 for the full control effect; nearly all actives have a fitted effect of over 55% in size)
Procedure, shortened: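 NFkB-bla ME-180 cells, 2,000/well, plated overnight at 37 C; compound added for 5 hr at 37 C. Viability read in the same wells as the bla reporter, by CellTiter-Glo luminescence after 30 min at room temperature.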

[5] = qHTS assay to identify small molecule agonists of the endoplasmic reticulum stress response signaling pathway (AID 1159516; active = well fitted activation curve with a large enough effect in the signal ratio in the repeat runs, not every such curve was filed as active; the % refers to the signal ratio; note: % is set by controls: 0 for no effect and ±100 for the full control effect)
Procedure, shortened: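 CellSensor ESRE-bla HeLa cells, 1,500 per well, plated overnight, then exposed to compounds for 5 hr at 37 C. Beta-lactamase reporter read with LiveBLAzer B/G FRET substrate after 2 hr at room temperature, 405 nm excitation, 460 and 530 nm emission.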

[6] = qHTS assay to identify small molecule agonists of the endoplasmic reticulum stress response signaling pathway - cell viability counter screen (AID 1159517; calls by dose curve;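 note: HeLa cells carrying an ER stress response element beta-lactamase reporter; series mostly up to about 61 µM; % is set by controls: 0 for no effect and ±100 for the full control effect; nearly all actives have a fitted effect of over 50% in size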)
Procedure, shortened: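 Cells, HeLa ESRE-bla; density, 1,500/well; dosing, 5 hr at 37 C, 5% CO2; readout, CellTiter-Glo luminescence after 30 min RT.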

[7] = qHTS assay to identify small molecule antagonists of the retinoid-related orphan receptor gamma (ROR-gamma) signaling pathway - cell viability counter screen (AID 1159520); note: % is set by controls: 0 for no effect and ±100 for the full control effect; nearly all actives have a fitted effect of over 50% in size
Procedure, shortened: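 Cytotoxicity was read from cellular ATP (CellTiter-Glo luminescence) after 16 hr at 37 C with 1 uM doxycycline induction. The inducer was added 2 hr after compound transfer to Tet-on ROR gamma CHO cells.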

[8] = target: Nuclear receptor ROR-gamma (Homo sapiens) (UniProt P51449); test: qHTS assay to identify small molecule antagonists of the retinoid-related orphan receptor gamma (ROR-gamma) signaling pathway (AID 1159521)
Procedure, shortened: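 Inducible-expression reporter assay: doxycycline (1 uM final) switched on RORγ in CHO cells bearing a ROR response element-luciferase construct, with test compounds present from 2 h beforehand. Decreased luminescence after 16 h defined antagonist activity.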

[9] = qHTS assay to identify small molecule agonists of the AP-1 signaling pathway (AID 1159526; calls by dose curve; note: % is set by controls: 0 for no effect and ±100 for the full control effect)
[10] = qHTS assay to identify small molecule agonists of the AP-1 signaling pathway - cell viability counter screen (AID 1159525; calls by dose curve; note: nearly all actives have a fitted effect of over 55% in size)
Procedure, shortened: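 Luminescent ATP readout (Cell Titer Glo, 30 min RT), normalised to DMSO and tetra n-octyl ammonium bromide controls. Cells were ME-180 AP-1-bla in 0.5% dialyzed FBS Opti-MEM, with a 5 h, 37 °C compound exposure.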

N#CCCCC(C#N)CCC#N (stereo not drawn)
inactive: outcome [1] | outcome [2] | outcome [3] | outcome [4] | outcome [5] | outcome [6] | Potency [7] | Potency [8] | Potency [9]

COc1ccc(C(=O)c2ccc(C)cc2)c(O)c1
inactive: outcome [1] | outcome [2] | outcome [3] | outcome [4] | outcome [5] | outcome [6] | Potency [7] | Potency [8] | Potency [9]

CCCOC(C)=O
inactive: outcome [1] | outcome [2] | outcome [3] | outcome [4] | outcome [5] | outcome [6] | Potency [7] | Potency [8] | Potency [9]

Nc1ccc(F)cc1F
inactive: outcome [2] | outcome [3] | outcome [4] | outcome [5] | outcome [6] | Potency [7] | Potency [8] | Potency [9]

SCCOCCOCCS
inactive: outcome [1] | outcome [2] | outcome [3] | outcome [4] | outcome [5] | outcome [6] | Potency [7] | Potency [8] | Potency [9]

CCOC(C)OCC
inactive: outcome [1] | outcome [2] | outcome [3] | outcome [4] | outcome [5] | outcome [6] | Potency [7] | Potency [8] | Potency [9]

CC(COc1ccccc1)NC(C)C(O)c1ccc(O)cc1 (stereo not drawn)
inactive: outcome [2] | outcome [3] | outcome [4] | outcome [5] | outcome [6] | Potency [7] | Potency [8]

CC1(COc2ccc(CC3SC(=O)NC3=O)cc2)CCCCC1 (stereo not drawn)
inactive: outcome [1] | outcome [2] | outcome [3] | outcome [4] | outcome [5] | outcome [6] | Potency [7] | Potency [8] | Potency [9]

Nc1ccc(C(=O)Oc2ccccc2)c(O)c1
inactive: outcome [1] | outcome [2] | outcome [3] | outcome [4] | outcome [5] | outcome [6] | Potency [7] | Potency [8] | Potency [9]

O=C(N[C@@H](Cc1ccccc1)[C@@H](O)C(=O)N1C[C@@H](O)[C@@H](O)C1)c1cc2cc(Cl)ccc2[nH]1
inactive: outcome [1] | outcome [2] | outcome [3] | outcome [4] | outcome [5] | outcome [6] | Potency [7] | Potency [8] | Potency [9]

CNc1ccccc1
inactive: outcome [1] | outcome [2] | outcome [3] | outcome [4] | outcome [5] | outcome [6] | Potency [7] | Potency [8] | Potency [9]

Nc1ccc(-c2ccc(F)cc2)cc1
inactive: outcome [1] | outcome [2] | outcome [3] | outcome [4] | outcome [5] | outcome [6] | Potency [7] | Potency [8] | Potency [9]

Cc1cc(C)n(CO)n1
inactive: outcome [1] | outcome [2] | outcome [3] | outcome [4] | outcome [5] | outcome [6] | Potency [7] | Potency [8] | Potency [9]

CC1(C)C(=O)NC(=O)N1CO
inactive: outcome [1] | outcome [2] | outcome [3] | outcome [4] | outcome [5] | outcome [6] | Potency [7] | Potency [8] | Potency [9]

FC(F)(Cl)C(F)(Cl)Cl
inactive: outcome [1] | outcome [3] | outcome [4] | outcome [5] | Potency [7] | Potency [8] | outcome [10] | Potency [9]

CCCC(=O)OCCC(C)C
inactive: outcome [1] | outcome [2] | outcome [3] | outcome [4] | outcome [5] | outcome [6] | Potency [7] | Potency [8] | Potency [9]

CCC(C)CCCC(C)(C)O (stereo not drawn)
inactive: outcome [1] | outcome [2] | outcome [3] | outcome [4] | outcome [5] | outcome [6] | Potency [7] | Potency [8] | Potency [9]

Cc1ccc(Cl)c(OCC(O)CNC(C)(C)C)c1 (stereo not drawn)
inactive: outcome [2] | outcome [3] | outcome [4] | outcome [5] | outcome [6] | Potency [7] | Potency [8] | outcome [10]

O=C(NC1CCN(CCc2c[nH]c3ccccc23)CC1)c1ccccc1
inactive: outcome [2] | outcome [3] | outcome [4] | outcome [5] | outcome [6] | Potency [7] | Potency [8] | outcome [10]

CC1=CC(=C(c2ccc(N)cc2)c2ccc(N)cc2)C=CC1=N
inactive: activity change, negative = cytotoxicity [1] -18.2% [at 5.95 µM] | activation [3] 0.0131% [at 6.95 µM] | activity, negative = cytotoxic [4] 11% [at 6.95 µM] | activation [5] -5.36% [at 6.95 µM] | activity, negative = cytotoxicity [7] -12.6% [at 8.39 µM] | activity change, negative = inhibition [8] -15.2% [at 8.39 µM] | viability change, negative = cytotoxic [10] 23.5% [at 6.97 µM] | activation [9] -9.58% [at 6.97 µM]

CC(C(=O)O)c1ccc(/C=C2\CCCCC2=O)cc1 (stereo not drawn)
inactive: outcome [1] | outcome [2] | outcome [3] | outcome [4] | outcome [5] | outcome [6] | Potency [7] | Potency [8] | Potency [9]

OCC(O)c1ccccc1 (stereo not drawn)
inactive: outcome [1] | outcome [3] | outcome [4] | outcome [5] | Potency [7] | Potency [8] | outcome [10] | Potency [9]

CCC(=O)O[C@]1(C(=O)COC)[C@@H](C)C[C@H]2[C@@H]3CCC4=CC(=O)C=C[C@]4(C)C3(F)[C@@H](O)C[C@@]21C (stereo partly drawn)
inactive: outcome [1] | outcome [2] | outcome [3] | outcome [4] | outcome [5] | outcome [6] | Potency [7] | Potency [8] | Potency [9]

COc1cc(CNC(=O)CCCC/C=C/C(C)C)ccc1O
inactive: outcome [1] | outcome [2] | outcome [3] | outcome [4] | outcome [5] | outcome [6] | Potency [7] | Potency [8] | Potency [9]
